In all, about 52,000 compounds went through this assay and about 4,300 (8.3%) were called active. Cut-off read from the data, not from the text of the source: active = survival mostly below about 52% (no sharp cut-off); inactive = mostly above about 56%. The sample as a whole holds a higher share of actives than the screen did.
tested on: DeltatarO mutant; experiment: S. aureus survival, RN4220 and DeltatarO strains – OD600, teichoic acid synthesis inhibitors, primary screen (AID 463173); conditions: S. aureus RN4220 wild type/DeltatarO growth, OD600, 18 h, active compounds read low, screened at 18.75 µg/mL (by protocol)

SMILES	survival
COc1ccc2c(CNCc3ccc(C)o3)c(C(=O)O)n(Cc3ccccc3C)c2c1	96% (inactive)
CC(C)C(OC(=O)c1cc2occc2n1C(C)C)C(=O)NCC1CCCO1 (stereo not given)	67% (inactive)
COc1ccccc1NC(=O)C1=C(C)Nc2ncnn2C1c1ccccn1 (stereo not given)	52% (inactive)
COc1ccccc1CNc1nc2ccccc2c2nc(-c3cccc(C)c3)nn12	24% (active)
CCOC(=O)N1CCc2c(sc3c2c(=O)n(-c2ccc(CC)cc2)c(=O)n3CC(=O)c2ccc(F)cc2)C1	80% (inactive)
CCCCN(CCCNC(=O)c1cc(Nc2ccc(OC)cc2OC)nc2ccccc12)Cc1ccccc1	99% (inactive)
CC1CCN(c2ncnc3c2nnn3C)CC1	92% (inactive)
O=C1CC(c2ccccc2)Sc2ccccc2N1Cc1ccc(F)cc1 (stereo not given)	-2% (active)
CCN(CC)c1nn2c(=O)c(C(=O)NCc3ccc(OC)cc3OC)cnc2s1	75% (inactive)
COc1ccccc1OC(C)C(=O)Nc1cccc(-c2nc3ccccc3s2)c1 (stereo not given)	37% (active)
COc1ccc(CCNC(=O)CSc2n[nH]c(-c3ccccc3Cl)n2)cc1OC	101% (inactive)
Cc1cc(C)c(NC(=O)C(C)n2nc(C)c3sc4ccccc4c3c2=O)c(C)c1 (stereo not given)	60% (inactive)
COc1ccc(-c2cn3nc(N4CCC(C(=O)NCc5ccc(F)cc5)CC4)sc3n2)cc1	88% (inactive)
O=C(Nc1ccc(Br)cc1)C1CCCN1S(=O)(=O)c1ccc(F)cc1 (stereo not given)	66% (inactive)
CCc1ccc(NC(=O)CSc2nnc(C(C)C)n2CC)cc1	96% (inactive)
Cc1ccc(CSCC(=O)N2CCN(c3ccc(F)cc3)CC2)cc1	70% (inactive)
Cc1cc(C)cc(NC(=O)N2CCC(NC(=O)C3CCCCC3)CC2)c1	92% (inactive)
CCOc1cccc(C(=O)Nc2ccc3oc(-c4ccc(C(C)(C)C)cc4)nc3c2)c1	46% (active)
Cc1cccc(C2C=C(c3ccc(C)c(C)c3)Nc3nnnn32)c1 (stereo not given)	6% (active)
CONc1nc(NC(C)(C)C)nc(OCC#N)n1	97% (inactive)
COc1ccc(C)cc1NC(=O)CC(=O)Nc1ccc2nc3n(c(=O)c2c1)CCCCC3	89% (inactive)
COc1ccccc1NC(=O)COC(=O)CC(C)(C)CC1=NS(=O)(=O)c2ccccc2N1	-1% (active)
Cc1ccc(CN(Cc2cccn2-c2nnc(N3CCCC3=O)s2)C(=O)Nc2cc(C)cc(C)c2)cc1	123% (inactive)
Cc1ccc(-n2ncc3c(NCCCc4ccccc4)ncnc32)cc1	89% (inactive)
